Test systems include SK-MEL-2 melanoma; EKVX NSCLC; SN12C renal; UO-31 renal; TK-10 renal; ACHN renal; CAKI-1 renal; A498 renal; CCRF-CEM leukemia; MOLT-4 leukemia; SR leukemia; RPMI-8226 leukemia; OVCAR-8 ovarian; OVCAR-5 ovarian; OVCAR-4 ovarian; SK-OV-3 ovarian; IGROV1 ovarian; OVCAR-3 ovarian; HS 578T breast; NCI/ADR-RES ovarian.
Holding throughout (assay): NCI-60 one-dose screen, 48 h (100 = growth as untreated, 0 = no growth, -100 = all killed)
What all share (conditions): 10 µM unless noted

The panel holds about 83,000 compounds, 20% with a hit somewhere; the sample as a whole holds those more often.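 Values shown are percent growth following 48 h exposure of cells in 96-well plates to a single concentration of compound; below 10 was considered active.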 A number with no mark means an inactive call. The source made the active and inactive calls.

Take `COc1c2ccccc2c(OC)c2[nH]c(=O)ccc12`: the growth in the test on SK-MEL-2 melanoma was 64.2%; with EKVX NSCLC it was 27.8%; in the test with SN12C renal, 40.5%; with UO-31 renal it was 59.9%; in the test with TK-10 renal, 110%; in the test with ACHN renal, 65.1%. Moreover, the growth is 81% in the test with CAKI-1 renal; 48.3% in the test on A498 renal; -58.7% (active) in the test with CCRF-CEM leukemia; 69.4% with MOLT-4 leukemia; 22.2% in the test on SR leukemia; 55.2% in the test on RPMI-8226 leukemia. The growth in the test on OVCAR-8 ovarian was 87%; with OVCAR-5 ovarian it was 75.4%; in the test on OVCAR-4 ovarian, 60.4%; in the test on SK-OV-3 ovarian, 92.6%; with IGROV1 ovarian, 81.5%; with OVCAR-3 ovarian, 59.2%. The growth with HS 578T breast is 32.8%; in the test on NCI/ADR-RES ovarian, 57.6%.

Consider `N#Cc1c2c(nc3n[nH]c(N)c13)CCCC2`, for which the growth was 109% in the test with SK-MEL-2 melanoma; 58.3% in the test on EKVX NSCLC; 105% with SN12C renal; 71.7% in the test on UO-31 renal; 128% with TK-10 renal; 101% with ACHN renal. Further, the growth in the test with CAKI-1 renal is 95.5%; with A498 renal, 121%; with CCRF-CEM leukemia, 8.03% (active); in the test with MOLT-4 leukemia, 90.7%; with SR leukemia it was 93.6%; in the test on RPMI-8226 leukemia, 100%. Moreover, the growth is 111% in the test with OVCAR-8 ovarian; 93.8% in the test with OVCAR-5 ovarian; 101% with OVCAR-4 ovarian; 116% with SK-OV-3 ovarian; 109% with IGROV1 ovarian; 100% with OVCAR-3 ovarian. Besides, the figures for the growth in the test on HS 578T breast and in the test on NCI/ADR-RES ovarian were 117% and 105%, respectively.

As to `Cc1cc(N/N=C/c2nc(-c3ccc(Cl)cc3)oc2C)c2cc(Cl)ccc2n1`, the growth in the test on SK-MEL-2 melanoma was 104%; in the test on EKVX NSCLC, 92%; with SN12C renal it was -5.24% (active); in the test on UO-31 renal, 21.2%; in the test on TK-10 renal it was 30.5%; in the test with ACHN renal, 63.4%. The growth in the test on CAKI-1 renal was 90.2%; in the test on A498 renal, 86.9%; with CCRF-CEM leukemia, -24.3% (active); with MOLT-4 leukemia it was -20.7% (active); with SR leukemia, -6.42% (active); in the test on RPMI-8226 leukemia it was -35.5% (active). Moreover, the growth with OVCAR-8 ovarian was 10.4%; in the test with OVCAR-5 ovarian, 87.2%; in the test with OVCAR-4 ovarian it was -84.5% (active); in the test with SK-OV-3 ovarian, 100%; in the test on IGROV1 ovarian, 66.3%; in the test on OVCAR-3 ovarian it was -34.3% (active). The figures for the growth in the test on HS 578T breast and in the test with NCI/ADR-RES ovarian were 73.1% and 18%, respectively.

`COc1ccc2nc3cc(Cl)ccc3c(NCCNCC(O)CO)c2c1` (stereo not given): the growth with SK-MEL-2 melanoma is 27.9%; in the test on EKVX NSCLC, 42%; in the test on SN12C renal, 5.37% (active); in the test on UO-31 renal, 48.9%; with TK-10 renal, 32.3%; in the test with ACHN renal, 26.8%. Moreover, the growth was 71.9% in the test on CAKI-1 renal; 8.45% (active) with A498 renal; 25% with CCRF-CEM leukemia; 12.7% in the test on MOLT-4 leukemia; 6.64% (active) in the test with SR leukemia; 20.6% with RPMI-8226 leukemia. In addition, the growth was 23.3% with OVCAR-8 ovarian; 30.7% in the test on OVCAR-5 ovarian; 30.5% in the test with OVCAR-4 ovarian; 32.4% in the test on SK-OV-3 ovarian; 19.8% with IGROV1 ovarian; 26.2% in the test on OVCAR-3 ovarian. Moreover, the growth was 49.6% in the test on HS 578T breast and 87.7% with NCI/ADR-RES ovarian.

As to `CC(=O)C1=C(O)C=C2Oc3c(C(=O)/C=C/c4c(Cl)cccc4Cl)c(O)c(C)c(O)c3[C@]2(C)C1=O`, the growth in the test with SK-MEL-2 melanoma is -49.1% (active); in the test on EKVX NSCLC, -0.577% (active); with SN12C renal, -30.9% (active); with UO-31 renal, -28.6% (active); with TK-10 renal, -30.8% (active); with ACHN renal, -15.3% (active). The growth with CAKI-1 renal was 6.78% (active); in the test with A498 renal, -72.4% (active); in the test on CCRF-CEM leukemia, -25.3% (active); in the test on MOLT-4 leukemia, -33% (active); in the test on SR leukemia, -31% (active); with RPMI-8226 leukemia, -17.7% (active). The growth was -18.9% (active) in the test with OVCAR-8 ovarian; -3.17% (active) in the test on OVCAR-5 ovarian; 7.41% (active) in the test with OVCAR-4 ovarian; -30.9% (active) with SK-OV-3 ovarian; -8.78% (active) in the test on IGROV1 ovarian; -30.6% (active) in the test with OVCAR-3 ovarian. In addition, the growth was -18.1% (active) in the test with HS 578T breast and -23.4% (active) in the test with NCI/ADR-RES ovarian.

With `CCOC(=O)c1c2ncccc2n2c(=O)n(-c3ccc(Cl)cc3)nnc12`, the growth in the test on SK-MEL-2 melanoma was 108%; with EKVX NSCLC, 68.7%; with SN12C renal, 103%; in the test with UO-31 renal, 61%; with TK-10 renal, 154%; in the test with ACHN renal, 77.9%. The growth in the test on CAKI-1 renal was 73.9%; with A498 renal, 106%; with CCRF-CEM leukemia, 72%; in the test with MOLT-4 leukemia, 86.8%; in the test on SR leukemia, 91.4%; in the test on RPMI-8226 leukemia, 92.8%. The growth with OVCAR-8 ovarian is 57.1%; in the test with OVCAR-5 ovarian, 67.7%; with OVCAR-4 ovarian it was 84.6%; with SK-OV-3 ovarian, 92.2%; with IGROV1 ovarian, 85.6%; in the test on OVCAR-3 ovarian, 95.2%. The growth is 93.9% in the test with HS 578T breast and 59.8% with NCI/ADR-RES ovarian.

Regarding `Cc1cc(-c2nc3ccccc3s2)ccc1NC(=O)COc1ccc(Cl)cc1`, the growth with SK-MEL-2 melanoma is 104%; in the test on EKVX NSCLC it was 78.9%; in the test on SN12C renal, 88.3%; with UO-31 renal, 69%; in the test with TK-10 renal it was 53.7%; in the test on ACHN renal it was 95.5%. Besides, the growth in the test on CAKI-1 renal was 84.5%; in the test with A498 renal, 106%; in the test with CCRF-CEM leukemia, 106%; with MOLT-4 leukemia, 94.5%; with SR leukemia, 87.5%; in the test with RPMI-8226 leukemia, 72.1%. Also, the growth is 105% in the test on OVCAR-8 ovarian; 65.5% in the test on OVCAR-5 ovarian; 56.5% in the test with OVCAR-4 ovarian; 104% with SK-OV-3 ovarian; 31.6% in the test with IGROV1 ovarian; 120% with OVCAR-3 ovarian. The figures for the growth with HS 578T breast and in the test with NCI/ADR-RES ovarian were 117% and 93.3%, respectively.

On to `Cc1cc2cc3cc(C)c(N(C)C)cc3nc2cc1N(C)C`, for which the growth is -31.8% (active) with SK-MEL-2 melanoma; 34.6% in the test on EKVX NSCLC; 15.3% with SN12C renal; 59.1% with UO-31 renal; -14.6% (active) with TK-10 renal; 39.1% in the test with ACHN renal. Further, the growth in the test on CAKI-1 renal is 43.7%; in the test on A498 renal, 52.8%; in the test with CCRF-CEM leukemia, 17.3%; in the test on MOLT-4 leukemia it was 29.1%; in the test with SR leukemia it was 25%; in the test on RPMI-8226 leukemia, -0.205% (active). Moreover, the growth in the test with OVCAR-8 ovarian was 22.5%; in the test with OVCAR-5 ovarian it was 53.9%; in the test on OVCAR-4 ovarian, 32.4%; in the test with SK-OV-3 ovarian, 17.7%; in the test with IGROV1 ovarian it was -13.8% (active); with OVCAR-3 ovarian, -25.5% (active). Further, the growth was 31.7% in the test on HS 578T breast and 82.5% in the test with NCI/ADR-RES ovarian.

Values taken from PubChem BioAssay (NCI).
